Screening data: PubChem BioAssay, National Center for Advancing Translational Sciences (NCATS)
D2 PAM-1 = Beta-Arrestin HTS for Positive Allosteric Modulators of the Human D2 Dopamine Receptor: Potentiators | DiscoveRx D2 beta-arrestin cells, luminescence, 90 min; 100% = 57 uM dopamine signal | 360,000 tested, 0.23% active | potentiation, % (concentration not given with the values); in the data active = potentiation above about 50%; inconclusive = mostly about 30% to 49%
Target sequence (P14416 whole entry, looked up): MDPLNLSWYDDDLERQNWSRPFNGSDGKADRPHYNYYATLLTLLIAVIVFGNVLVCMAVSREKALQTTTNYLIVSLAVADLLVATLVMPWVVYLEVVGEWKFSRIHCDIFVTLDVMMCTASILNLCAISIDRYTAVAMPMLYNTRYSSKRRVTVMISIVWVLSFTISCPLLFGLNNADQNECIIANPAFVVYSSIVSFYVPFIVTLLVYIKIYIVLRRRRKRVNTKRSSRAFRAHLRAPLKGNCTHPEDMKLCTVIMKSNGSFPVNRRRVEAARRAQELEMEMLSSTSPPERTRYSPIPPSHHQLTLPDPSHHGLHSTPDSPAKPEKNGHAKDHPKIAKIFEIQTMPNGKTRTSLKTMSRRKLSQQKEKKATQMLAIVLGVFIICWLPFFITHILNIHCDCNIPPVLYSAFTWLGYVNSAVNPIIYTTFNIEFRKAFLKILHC
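D2 cells co-treated with compound plus 50 nM dopamine (EC20) for 90 min at 37 deg C to detect potentiation. Beta-arrestin recruitment was read as enzyme-fragment luminescence after 1 h at ambient temperature. Full response was set by 57 uM dopamine.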
D2 PAM-2 = HTS Assay for Positive Allosteric Modulators of the Human D2 Dopamine Receptor: Primary Screen for Potentiators | D(2) dopamine receptor (Homo sapiens), P14416 | HEK293 T-REx D2, calcium flux, EC20 dopamine potentiation | potentiation, % at 10 µM | 340,000 tested, 0.34% active;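 active = potentiation over 3 SD above the plate norm, cut at about 30% in these data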; note: 0% is about no effect
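Tetracycline-induced HEK293 T-REx cells force-coupled to calcium signalling expressed D2; compounds were pin-added after a 10 s baseline, read kinetically 180 s, then an EC20 dopamine challenge followed with a further 180 s calcium read.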
D2 antagonist = HTS Assay for Allosteric Antagonists of the Human D2 Dopamine Receptor: Primary Screen for Antagonists; D(2) dopamine receptor (Homo sapiens), P14416; HEK293 TREx D2 cells, calcium flux, dopamine EC80; inhibition, % at 10 µM; 340,000 tested, 2% active; in the data active = inhibition above about 30%; inactive = below that, where a call was filed; note: 0% is about no effect
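Read-out: kinetic calcium fluorescence (1 cycle/s) in inducible HEK293 T-REx D2 cells after an EC80 dopamine addition that followed 180 s compound preincubation. Loss of the dopamine response indicates antagonism.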
D2 ag-1 = Beta-Arrestin HTS for Positive Allosteric Modulators of the Human D2 Dopamine Receptor: Agonists; D(2) dopamine receptor (Homo sapiens), P14416; DiscoveRx PathHunter D2 beta-arrestin, luminescence, 90 min; 100% = 57 uM dopamine signal; activation, % (concentration not given with the values); 360,000 tested, 0.084% active; AID 624465, 2012; in the data active = activation above about 40%; inconclusive = between about 15% and that limit
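DiscoveRx PathHunter D2 beta-arrestin cells (2,100/well) attached overnight, then compound-stimulated 90 min at 37 C in HBSS/10 mM HEPES/0.1% Tween-20 buffer; beta-galactosidase complementation read by luminescence after 1 h at ambient temperature. Dopamine 57 uM final (EC100) as control.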
D2 ag-2 = HTS Assay for Allosteric Agonists of the Human D2 Dopamine Receptor: Primary Screen for Agonists; D(2) dopamine receptor (Homo sapiens), P14416; HEK293 T-REx D2 cells, calcium flux agonist mode; activation, % at 2 µM; 340,000 tested, 0.53% active; AID 485358, 2010;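 active = activation over 3 SD above normal in the single-dose calcium agonist read, cut at about 30% in these data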; note: 0% is about no effect
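Tetracycline-induced HEK293 Trex cells with D2 receptor force-coupled to calcium signaling, plated overnight at 30 C and loaded with no-wash calcium dye. Calcium flux read kinetically for 180 s after compound addition; responses flag agonists.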
* hit, by the source's call; ? = inconclusive; . = no result shown. In the library only some 2.4% were active in any assay of this set; here they are far more common.

SMILES	D2 PAM-1	D2 PAM-2	D2 antagonist	D2 ag-1	D2 ag-2
O=C(CN1CCN(c2ccccc2O)CC1)Nc1ccc2c(c1)CCC2	-16.1	-23.2	66.8*	-0.1	-0.8
Cc1oc(-c2ccc(Cl)cc2)nc1CSCC(=O)NC1CCN(Cc2ccccc2)CC1	-34.0	-10.4	56.4*	-2.7	-0.2
Cc1ccc2c(c1)C1CN(C)CCC1N2C(=O)c1ccccc1NS(=O)(=O)c1ccc(F)cc1 (centres undefined)	-1.5	1.1	-9.7	-1.4	0.4
O=C(NCc1ccco1)c1cccc2c1C(=O)N(C1CCCCC1)C2	-13.8	35.3*	-18.3	-5.4	0.2
Cc1ccc(C(=O)N2CCCC(CCC(=O)N3CCN(c4ccccn4)CC3)C2)cc1 (centres undefined)	-7.4	5.4	4.2	-0.9	-0.4
COc1cc(N)c(Cl)cc1C(=O)OCC(=O)N1CCCC1	-9.3	-11.6	31.6*	-13.4	0.5
CCOc1ccc(C(=O)NCC(c2ccc3c(c2)OCO3)N2CCN(c3ccc(F)cc3)CC2)cc1 (centres undefined)	.	-12.3	.	.	.
OCCN(Cc1ccccc1)Cc1ccccc1O	-5.1	-7.5	-6.0	0.1	1.3
Cc1ccc(C(=O)NCC(c2ccco2)S(=O)(=O)c2ccccc2)cc1C (centres undefined)	.	1.3	.	.	-1.6
Cc1ccccc1-c1cc(C(=O)NCc2ccc3c(c2)OCO3)n(CC2CC(c3cccnc3)=NO2)n1 (centres undefined)	-17.7	6.0	82.9*	1.5	-1.9
Cn1c(SCc2ccccc2)nnc1-c1c[nH]c2ccccc12	-8.2	6.9	35.2*	-3.6	0.5
CCOc1ccc(S(=O)(=O)N2CCN(C(=O)c3cccn3C)CC2)cc1	-13.0	31.4*	-4.7	8.1	-1.0
COc1cc(/C=N/NC(=O)C(C)Nc2n[nH]c(=O)[nH]c2=O)ccc1O (centres undefined)	-4.1	.	.	-3.6	.
CCOC(=O)c1ccc(NC(=O)CC2C(=O)N(c3cccc(OC)c3)C(=O)N2Cc2cccnc2)cc1 (centres undefined)	.	-3.4	.	.	-0.2
O=C(O)c1cc(N/N=C/c2cccs2)ccc1Cl	.	-0.7	6.1	.	0.3
Cc1ccc(S(=O)(=O)N(C)C)cc1NC(=S)N1CCc2ccccc21	-28.5	-27.9	55.3*	-6.0	2.3
CCc1ccc(NC(=O)c2ccc3c(=O)n4c(nc3c2)CCCCC4)cc1	-10.0	-1.3	17.7	4.5	-0.1
COc1ccc(S(=O)(=O)N2CCCCCC2)cc1C(=O)N1CCCCC1	-4.2	-3.6	-10.7	2.9	0.1
COc1ccc(N2CCN(C(CNC(=O)CC(C)C)c3ccc4c(c3)OCO4)CC2)cc1 (centres undefined)	.	-13.0	.	.	-0.8
COc1ccc(Cl)cc1NC(=O)CNC(c1ccccc1)c1ccccc1	-5.3	-2.4	-6.1	-2.2	1.1
Cc1c(Cc2ccccc2)sc(/N=C/c2c(O)ccc3ccccc23)c1C(N)=O	57.3*	-8.5	-7.4	-1.9	1.3
Fc1ccc(C(c2nnc(-c3ccccc3)o2)N2CCN(c3ccccc3)CC2)c(Cl)c1 (centres undefined)	.	7.6	.	.	.
Cc1ccc(-c2nnc(Nc3ccc(Br)cc3)c3ccccc23)cc1S(=O)(=O)N1CCCCC1	.	-8.6	.	.	-0.9
CSCCC(NC(=O)c1ccco1)C(=O)N1CCCC(C(F)(F)F)C1 (centres undefined)	-5.3	-0.3	31.5*	-5.5	-1.4
Cc1ccc(S(=O)(=O)N(C)C)cc1NC(=S)N(CCC#N)Cc1cccnc1	-15.8	-13.1	43.5*	-4.6	-0.1
CN(C)C=Nc1c(Br)cc(Br)c2nonc12	1.1	-8.4	1.8	0.0	62.9*
CC(C)C(NC(=O)c1ccccc1)C(=O)NCc1ccccn1 (centres undefined)	1.8	-9.9	61.3*	-0.4	0.8
COc1ccc(OC)c(CN2CCN(Cc3cccc4ccccc34)CC2)c1	-11.5	-31.0	71.0*	10.5	-0.7
